# What was measured:
# [1] = system: Epidermal growth factor receptor (Homo sapiens), P00533 [T790M]; details: at 1 µM
# [2] = system: Epidermal growth factor receptor (Homo sapiens), P00533 [L858R,T790M]; details: at 0.1 µM
# [3] = system: Epidermal growth factor receptor (Homo sapiens), P00533 [L858R,T790M]; details: at 1 µM
# [4] = target: Ephrin type-A receptor 2 (Homo sapiens) (UniProt P29317); details: at 0.1 µM
# [5] = target: Ephrin type-A receptor 2 (Homo sapiens) (UniProt P29317); details: at 1 µM
# [6] = target: T1, Ephrin type-A receptor 3 (Homo sapiens) (UniProt P29320); details: at 0.1 µM
# T1 sequence (whole entry): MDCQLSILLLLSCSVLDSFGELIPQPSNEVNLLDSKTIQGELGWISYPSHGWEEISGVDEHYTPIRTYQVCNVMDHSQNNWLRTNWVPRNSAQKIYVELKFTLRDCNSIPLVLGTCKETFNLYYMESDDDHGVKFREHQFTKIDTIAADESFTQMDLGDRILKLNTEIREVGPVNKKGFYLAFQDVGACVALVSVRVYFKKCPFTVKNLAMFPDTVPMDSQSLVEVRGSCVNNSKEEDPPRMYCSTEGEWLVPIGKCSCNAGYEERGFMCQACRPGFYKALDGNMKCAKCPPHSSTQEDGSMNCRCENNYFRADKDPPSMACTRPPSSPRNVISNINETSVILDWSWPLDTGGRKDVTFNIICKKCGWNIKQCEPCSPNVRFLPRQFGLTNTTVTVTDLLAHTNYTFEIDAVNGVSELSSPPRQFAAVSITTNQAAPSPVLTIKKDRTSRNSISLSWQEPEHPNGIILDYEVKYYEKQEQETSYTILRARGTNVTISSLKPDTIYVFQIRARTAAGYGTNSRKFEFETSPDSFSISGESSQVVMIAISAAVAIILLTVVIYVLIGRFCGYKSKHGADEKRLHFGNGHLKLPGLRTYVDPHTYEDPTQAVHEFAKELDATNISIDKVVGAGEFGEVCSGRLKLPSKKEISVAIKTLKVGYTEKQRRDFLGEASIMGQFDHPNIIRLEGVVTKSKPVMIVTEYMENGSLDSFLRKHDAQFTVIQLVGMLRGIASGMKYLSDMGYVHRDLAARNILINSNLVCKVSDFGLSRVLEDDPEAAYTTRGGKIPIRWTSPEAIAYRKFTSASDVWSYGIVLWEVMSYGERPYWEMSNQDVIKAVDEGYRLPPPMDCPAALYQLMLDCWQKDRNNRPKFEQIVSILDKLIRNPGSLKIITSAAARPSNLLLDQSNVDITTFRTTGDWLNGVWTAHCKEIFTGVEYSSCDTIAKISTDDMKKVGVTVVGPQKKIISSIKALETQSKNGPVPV
# [7] = target: T1, Ephrin type-A receptor 3 (Homo sapiens); details: at 1 µM
# [8] = target: Ephrin type-A receptor 4 (Homo sapiens) (UniProt P54764); details: at 0.1 µM
# [9] = target: Ephrin type-A receptor 4 (Homo sapiens) (UniProt P54764); details: at 1 µM
# [10] = target: T2, Ephrin type-B receptor 2 (Homo sapiens) (UniProt P29323); details: at 0.1 µM
# T2 sequence (whole entry): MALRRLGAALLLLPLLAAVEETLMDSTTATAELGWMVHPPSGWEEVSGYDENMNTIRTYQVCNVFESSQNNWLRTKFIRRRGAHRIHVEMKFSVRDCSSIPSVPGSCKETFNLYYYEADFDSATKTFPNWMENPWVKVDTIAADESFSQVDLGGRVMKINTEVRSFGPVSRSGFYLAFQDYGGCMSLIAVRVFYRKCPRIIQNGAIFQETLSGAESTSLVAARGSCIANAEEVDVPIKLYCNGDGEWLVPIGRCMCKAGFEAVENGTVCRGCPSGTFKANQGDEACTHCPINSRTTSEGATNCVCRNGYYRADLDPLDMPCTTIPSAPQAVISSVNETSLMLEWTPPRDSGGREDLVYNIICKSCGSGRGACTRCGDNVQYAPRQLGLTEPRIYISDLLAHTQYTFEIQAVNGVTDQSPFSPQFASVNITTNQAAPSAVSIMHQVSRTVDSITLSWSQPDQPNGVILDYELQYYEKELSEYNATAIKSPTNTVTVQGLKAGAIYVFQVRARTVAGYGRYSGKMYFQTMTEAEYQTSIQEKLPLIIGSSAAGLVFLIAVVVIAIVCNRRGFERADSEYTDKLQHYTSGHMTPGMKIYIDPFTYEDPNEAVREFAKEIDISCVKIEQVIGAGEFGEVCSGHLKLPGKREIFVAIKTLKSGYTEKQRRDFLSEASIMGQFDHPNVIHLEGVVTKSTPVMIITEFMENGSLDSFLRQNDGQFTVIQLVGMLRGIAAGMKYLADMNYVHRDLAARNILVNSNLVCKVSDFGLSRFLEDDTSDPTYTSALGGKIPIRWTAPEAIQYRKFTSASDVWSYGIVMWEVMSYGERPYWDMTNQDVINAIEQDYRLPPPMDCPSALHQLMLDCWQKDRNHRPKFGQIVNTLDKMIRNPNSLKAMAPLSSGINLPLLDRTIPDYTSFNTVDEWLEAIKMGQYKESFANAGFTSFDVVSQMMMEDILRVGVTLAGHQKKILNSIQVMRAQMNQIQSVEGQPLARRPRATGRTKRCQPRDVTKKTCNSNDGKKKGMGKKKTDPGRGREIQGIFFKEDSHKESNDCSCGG
# [11] = target: T2, Ephrin type-B receptor 2 (Homo sapiens); details: at 1 µM
# [12] = target: T3, Ephrin type-B receptor 3 (Homo sapiens) (UniProt P54753); details: at 0.1 µM
# T3 sequence (whole entry): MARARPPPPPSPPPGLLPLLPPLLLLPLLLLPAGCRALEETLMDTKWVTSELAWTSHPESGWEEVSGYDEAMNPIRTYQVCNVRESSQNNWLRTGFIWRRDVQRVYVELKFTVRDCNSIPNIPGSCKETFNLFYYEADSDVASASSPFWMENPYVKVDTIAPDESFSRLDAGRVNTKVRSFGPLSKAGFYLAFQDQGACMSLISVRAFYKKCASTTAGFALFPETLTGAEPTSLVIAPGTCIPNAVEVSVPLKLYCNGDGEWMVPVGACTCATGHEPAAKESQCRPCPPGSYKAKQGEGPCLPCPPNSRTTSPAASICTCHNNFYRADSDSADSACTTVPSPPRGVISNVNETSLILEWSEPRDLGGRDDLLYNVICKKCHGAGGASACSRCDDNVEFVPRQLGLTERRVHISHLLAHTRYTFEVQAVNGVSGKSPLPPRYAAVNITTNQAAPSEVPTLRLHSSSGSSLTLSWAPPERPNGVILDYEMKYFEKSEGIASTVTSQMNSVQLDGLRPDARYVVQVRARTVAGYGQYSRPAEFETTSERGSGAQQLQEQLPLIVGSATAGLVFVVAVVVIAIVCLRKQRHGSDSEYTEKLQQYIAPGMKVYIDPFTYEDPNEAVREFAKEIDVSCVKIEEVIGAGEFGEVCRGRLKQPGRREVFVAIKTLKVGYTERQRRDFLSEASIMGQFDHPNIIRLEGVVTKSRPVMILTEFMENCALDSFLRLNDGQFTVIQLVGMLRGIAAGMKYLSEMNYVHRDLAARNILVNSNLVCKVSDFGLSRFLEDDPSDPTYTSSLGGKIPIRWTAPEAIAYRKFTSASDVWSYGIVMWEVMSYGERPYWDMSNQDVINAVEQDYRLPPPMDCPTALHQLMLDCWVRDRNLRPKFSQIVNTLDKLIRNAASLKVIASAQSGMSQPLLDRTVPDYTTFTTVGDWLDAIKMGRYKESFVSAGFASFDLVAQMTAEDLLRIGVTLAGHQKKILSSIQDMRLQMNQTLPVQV
# [13] = target: T3, Ephrin type-B receptor 3 (Homo sapiens); details: at 1 µM
# [14] = target: T4, Ephrin type-B receptor 4 (Homo sapiens) (UniProt P54760); details: at 0.1 µM
# T4 sequence (whole entry): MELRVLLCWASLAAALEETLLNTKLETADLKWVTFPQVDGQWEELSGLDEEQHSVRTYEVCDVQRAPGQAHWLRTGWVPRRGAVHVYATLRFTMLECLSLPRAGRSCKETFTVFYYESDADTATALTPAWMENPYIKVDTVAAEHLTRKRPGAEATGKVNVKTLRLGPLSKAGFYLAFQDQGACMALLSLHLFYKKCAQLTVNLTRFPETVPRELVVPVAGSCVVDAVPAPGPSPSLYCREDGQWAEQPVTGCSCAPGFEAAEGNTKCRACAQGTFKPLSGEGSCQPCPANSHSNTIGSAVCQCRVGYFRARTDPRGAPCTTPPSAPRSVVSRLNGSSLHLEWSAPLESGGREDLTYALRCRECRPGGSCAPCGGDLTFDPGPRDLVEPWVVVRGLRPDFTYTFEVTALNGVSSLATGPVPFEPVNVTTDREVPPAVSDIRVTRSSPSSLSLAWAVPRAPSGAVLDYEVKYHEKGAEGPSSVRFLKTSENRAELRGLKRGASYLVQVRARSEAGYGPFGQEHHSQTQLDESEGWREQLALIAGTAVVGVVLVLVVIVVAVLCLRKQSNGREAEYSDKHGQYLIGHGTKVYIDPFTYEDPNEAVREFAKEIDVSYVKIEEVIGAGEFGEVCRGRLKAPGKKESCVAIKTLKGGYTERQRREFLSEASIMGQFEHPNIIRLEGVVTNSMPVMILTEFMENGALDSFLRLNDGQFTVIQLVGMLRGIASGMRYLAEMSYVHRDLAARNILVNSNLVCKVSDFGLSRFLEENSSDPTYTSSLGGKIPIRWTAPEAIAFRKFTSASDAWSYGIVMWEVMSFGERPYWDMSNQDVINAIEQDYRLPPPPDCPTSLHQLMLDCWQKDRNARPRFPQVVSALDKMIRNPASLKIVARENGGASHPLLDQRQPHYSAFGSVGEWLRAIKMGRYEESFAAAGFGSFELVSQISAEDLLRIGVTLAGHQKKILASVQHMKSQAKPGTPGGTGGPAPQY
# [15] = target: T4, Ephrin type-B receptor 4 (Homo sapiens); details: at 1 µM
# [16] = target: Receptor tyrosine-protein kinase erbB-2 (Homo sapiens) (UniProt P04626); details: at 0.1 µM
# [17] = target: Receptor tyrosine-protein kinase erbB-2 (Homo sapiens) (UniProt P04626); details: at 1 µM
# [18] = target: Receptor tyrosine-protein kinase erbB-4 (Homo sapiens) (UniProt Q15303); details: at 0.1 µM
# [19] = target: Receptor tyrosine-protein kinase erbB-4 (Homo sapiens) (UniProt Q15303); details: at 1 µM
# [20] = target: Tyrosine-protein kinase Fer (Homo sapiens) (UniProt P16591); details: at 0.1 µM;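 also: reported figures are averaged percent inhibition of FER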
# Tyrosine-protein kinase Fer (Homo sapiens), sequence (P16591 whole entry, looked up): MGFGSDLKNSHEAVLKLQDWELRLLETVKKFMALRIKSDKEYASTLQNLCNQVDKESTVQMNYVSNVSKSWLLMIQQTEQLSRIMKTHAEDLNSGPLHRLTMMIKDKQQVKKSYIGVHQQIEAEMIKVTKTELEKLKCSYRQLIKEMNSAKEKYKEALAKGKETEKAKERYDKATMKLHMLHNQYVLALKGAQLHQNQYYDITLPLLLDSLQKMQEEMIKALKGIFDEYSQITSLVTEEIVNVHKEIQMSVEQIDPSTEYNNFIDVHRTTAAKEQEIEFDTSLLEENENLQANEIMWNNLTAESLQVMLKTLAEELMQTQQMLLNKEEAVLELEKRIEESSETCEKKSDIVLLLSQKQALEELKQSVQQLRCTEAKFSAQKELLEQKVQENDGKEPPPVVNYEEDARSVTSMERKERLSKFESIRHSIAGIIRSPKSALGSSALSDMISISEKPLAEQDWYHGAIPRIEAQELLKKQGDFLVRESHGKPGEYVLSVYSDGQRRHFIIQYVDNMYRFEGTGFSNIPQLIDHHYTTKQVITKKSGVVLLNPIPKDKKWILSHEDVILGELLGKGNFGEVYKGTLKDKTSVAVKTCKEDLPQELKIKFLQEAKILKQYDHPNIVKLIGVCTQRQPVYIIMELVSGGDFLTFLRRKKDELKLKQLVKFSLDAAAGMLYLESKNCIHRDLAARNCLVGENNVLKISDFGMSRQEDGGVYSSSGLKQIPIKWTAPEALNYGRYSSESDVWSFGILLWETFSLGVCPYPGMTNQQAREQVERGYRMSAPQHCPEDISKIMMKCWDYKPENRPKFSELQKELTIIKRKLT
# Receptor tyrosine-protein kinase erbB-2 (Homo sapiens), sequence (P04626 whole entry): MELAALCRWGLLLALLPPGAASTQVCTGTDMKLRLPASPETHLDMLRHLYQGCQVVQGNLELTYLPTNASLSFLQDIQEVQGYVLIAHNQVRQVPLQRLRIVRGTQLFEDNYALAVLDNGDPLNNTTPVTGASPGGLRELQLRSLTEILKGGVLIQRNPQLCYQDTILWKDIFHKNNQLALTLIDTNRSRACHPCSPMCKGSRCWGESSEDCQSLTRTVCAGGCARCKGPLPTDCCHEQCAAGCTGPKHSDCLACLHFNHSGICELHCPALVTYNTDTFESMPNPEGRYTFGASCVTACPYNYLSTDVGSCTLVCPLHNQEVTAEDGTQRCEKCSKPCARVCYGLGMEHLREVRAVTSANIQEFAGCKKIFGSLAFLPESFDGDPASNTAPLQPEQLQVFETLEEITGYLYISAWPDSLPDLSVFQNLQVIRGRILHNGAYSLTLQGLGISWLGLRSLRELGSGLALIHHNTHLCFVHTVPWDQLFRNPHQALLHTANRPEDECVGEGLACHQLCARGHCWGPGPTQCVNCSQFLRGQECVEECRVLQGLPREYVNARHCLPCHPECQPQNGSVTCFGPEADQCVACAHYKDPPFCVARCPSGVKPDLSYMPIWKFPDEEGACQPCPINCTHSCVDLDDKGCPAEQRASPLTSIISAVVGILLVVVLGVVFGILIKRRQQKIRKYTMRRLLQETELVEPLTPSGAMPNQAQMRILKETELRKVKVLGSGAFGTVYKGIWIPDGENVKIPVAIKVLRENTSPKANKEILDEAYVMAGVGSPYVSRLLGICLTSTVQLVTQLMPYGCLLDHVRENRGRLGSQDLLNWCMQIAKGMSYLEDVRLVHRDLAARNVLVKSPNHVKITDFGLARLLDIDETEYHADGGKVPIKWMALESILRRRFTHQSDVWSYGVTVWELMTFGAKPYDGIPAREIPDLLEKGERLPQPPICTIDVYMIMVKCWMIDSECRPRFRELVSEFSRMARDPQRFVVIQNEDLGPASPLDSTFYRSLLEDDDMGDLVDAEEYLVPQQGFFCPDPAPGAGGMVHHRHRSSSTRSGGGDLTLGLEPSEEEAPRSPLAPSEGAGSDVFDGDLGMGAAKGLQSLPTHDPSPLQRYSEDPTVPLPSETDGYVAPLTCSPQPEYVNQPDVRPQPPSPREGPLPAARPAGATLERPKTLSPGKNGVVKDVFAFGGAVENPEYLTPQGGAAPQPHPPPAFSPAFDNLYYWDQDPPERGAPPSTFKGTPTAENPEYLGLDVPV
# Epidermal growth factor receptor (Homo sapiens), P00533 [T790M], sequence (P00533 whole entry T790M): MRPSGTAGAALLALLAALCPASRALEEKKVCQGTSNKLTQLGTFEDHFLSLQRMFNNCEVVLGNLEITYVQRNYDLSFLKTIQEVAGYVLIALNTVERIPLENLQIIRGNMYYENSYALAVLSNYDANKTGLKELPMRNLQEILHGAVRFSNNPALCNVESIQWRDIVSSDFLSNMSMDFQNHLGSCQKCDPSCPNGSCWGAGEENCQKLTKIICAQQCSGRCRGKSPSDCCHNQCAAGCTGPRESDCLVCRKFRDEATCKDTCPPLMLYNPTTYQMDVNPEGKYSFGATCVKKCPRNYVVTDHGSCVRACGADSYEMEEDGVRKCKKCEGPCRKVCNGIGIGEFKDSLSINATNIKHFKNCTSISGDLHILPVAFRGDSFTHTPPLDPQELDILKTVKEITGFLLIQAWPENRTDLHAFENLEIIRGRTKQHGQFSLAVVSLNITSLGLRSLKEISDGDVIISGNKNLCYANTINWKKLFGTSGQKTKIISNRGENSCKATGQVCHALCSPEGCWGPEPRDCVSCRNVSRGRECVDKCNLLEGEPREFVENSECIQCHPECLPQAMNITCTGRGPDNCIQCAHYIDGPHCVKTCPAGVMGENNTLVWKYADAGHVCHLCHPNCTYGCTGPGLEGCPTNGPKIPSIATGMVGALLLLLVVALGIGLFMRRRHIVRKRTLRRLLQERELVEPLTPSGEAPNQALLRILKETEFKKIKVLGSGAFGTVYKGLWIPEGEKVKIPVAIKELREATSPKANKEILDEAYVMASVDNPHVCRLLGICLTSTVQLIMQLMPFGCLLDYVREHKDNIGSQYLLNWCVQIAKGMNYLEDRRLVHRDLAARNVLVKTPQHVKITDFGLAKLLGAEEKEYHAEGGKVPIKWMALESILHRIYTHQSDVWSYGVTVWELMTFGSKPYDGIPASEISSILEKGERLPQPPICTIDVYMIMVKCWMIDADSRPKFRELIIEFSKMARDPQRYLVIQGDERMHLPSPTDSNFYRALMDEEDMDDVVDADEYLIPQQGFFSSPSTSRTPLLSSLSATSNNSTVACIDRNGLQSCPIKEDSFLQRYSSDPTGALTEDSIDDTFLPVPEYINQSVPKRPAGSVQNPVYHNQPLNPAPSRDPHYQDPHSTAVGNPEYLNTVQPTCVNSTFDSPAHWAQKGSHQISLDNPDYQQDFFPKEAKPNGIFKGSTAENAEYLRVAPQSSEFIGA
# Ephrin type-A receptor 4 (Homo sapiens), sequence (P54764 whole entry): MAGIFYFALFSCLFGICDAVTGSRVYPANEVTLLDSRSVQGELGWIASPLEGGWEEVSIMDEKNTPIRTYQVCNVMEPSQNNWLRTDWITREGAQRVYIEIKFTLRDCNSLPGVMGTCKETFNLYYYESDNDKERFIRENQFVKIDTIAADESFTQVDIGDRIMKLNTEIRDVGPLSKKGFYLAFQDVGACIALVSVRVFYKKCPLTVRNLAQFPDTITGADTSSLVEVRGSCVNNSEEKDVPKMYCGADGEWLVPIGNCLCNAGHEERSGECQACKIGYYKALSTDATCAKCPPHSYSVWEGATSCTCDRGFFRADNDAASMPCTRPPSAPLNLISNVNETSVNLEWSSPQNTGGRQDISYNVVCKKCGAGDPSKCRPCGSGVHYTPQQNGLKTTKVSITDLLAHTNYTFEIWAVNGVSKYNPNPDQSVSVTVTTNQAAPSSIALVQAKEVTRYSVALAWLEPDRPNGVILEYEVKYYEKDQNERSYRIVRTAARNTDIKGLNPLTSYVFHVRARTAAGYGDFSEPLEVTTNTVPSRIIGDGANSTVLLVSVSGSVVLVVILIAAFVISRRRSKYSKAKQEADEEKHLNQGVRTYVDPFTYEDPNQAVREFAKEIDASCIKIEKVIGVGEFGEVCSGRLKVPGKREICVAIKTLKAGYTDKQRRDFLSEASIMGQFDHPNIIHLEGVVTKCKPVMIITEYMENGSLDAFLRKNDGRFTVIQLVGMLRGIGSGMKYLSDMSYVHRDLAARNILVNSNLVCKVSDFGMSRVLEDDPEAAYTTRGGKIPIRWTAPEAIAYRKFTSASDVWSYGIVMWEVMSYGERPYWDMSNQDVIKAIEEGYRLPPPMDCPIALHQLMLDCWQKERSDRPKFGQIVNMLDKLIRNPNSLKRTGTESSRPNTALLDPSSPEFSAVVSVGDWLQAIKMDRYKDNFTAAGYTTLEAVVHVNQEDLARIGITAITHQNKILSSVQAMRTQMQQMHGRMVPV
SMILES,inhibition [1] [%],inhibition [2] [%],inhibition [3] [%],inhibition [4] [%],inhibition [5] [%],inhibition [6] [%],inhibition [7] [%],inhibition [8] [%],inhibition [9] [%],inhibition [10] [%],inhibition [11] [%],inhibition [12] [%],inhibition [13] [%],inhibition [14] [%],inhibition [15] [%],inhibition [16] [%],inhibition [17] [%],inhibition [18] [%],inhibition [19] [%],inhibition [20] [%]
C[C@@H](Oc1cc(-n2cnc3ccc(OCC4CCN(C)CC4)cc32)sc1C(N)=O)c1ccccc1Cl,3.47,-2.11,7.41,1.42,1.71,3.99,4.27,8.9,11.6,9.82,8.25,2.8,6.12,5.24,3.86,41.4,4.61,9.63,13.1,1.28
CN(C)CCOc1ccc(-c2cc(-c3ccc4c(c3)CCC4=NO)c(-c3ccncc3)o2)cc1,0.59,-2.24,-0.02,-1.99,-3.05,0.49,-1.83,-1.28,0.81,-5.39,6.81,-0.49,5.63,0.06,1.37,3.66,5.12,1.69,13,-1.17
CN1CCN(CCCNc2nc3ccc(Oc4ccc(NC(=O)Nc5cc(C(F)(F)F)ccc5F)cc4)cc3[nH]2)CC1,-2.83,-0.44,-4.26,-3.26,2.37,-0.6,-0.47,6.02,25.9,9.54,58.8,-3.09,-6.41,-1.44,16.4,-2.7,-2.07,3.38,2.56,3.88
Cc1ccc(C(=O)NC(C)C)cc1-c1ccc(C(=O)NCC2CC2)cc1,-3.61,-2.78,-0.98,-1.78,-2.07,-7.27,-6.99,-6.17,-6.72,-9.67,0.35,-7.05,-4.82,-0.32,-2.91,-5.52,-4.79,–,–,-1.9
O=C(Nc1n[nH]c2nc(-c3ccc(O)cc3)c(Br)cc12)C1CC1,5.37,6.72,8.16,4.79,24.2,8.45,14,15.2,39.2,11.9,37.8,9.61,5.92,7.91,28.8,2.58,4.82,14.9,22,3.43
COc1cc2ncn(-c3cc(OCCc4ccccc4)c(C(N)=O)s3)c2cc1OC,0.49,0.55,4.9,1.97,0.66,3.06,4.07,4.63,3.61,3.87,6.52,2.67,2.11,2.03,2.56,2.58,2.47,13.8,13.1,4.91
COc1ccc(-c2ccc3c(NC(=O)C4CC4)n[nH]c3n2)cc1,4.06,-0.83,5.32,0.96,0.05,2.4,3.41,6.38,10.4,1.78,5.25,3.22,2.79,1.54,-0.15,2.9,3.27,4.2,3.94,2
